Screening data from PubChem BioAssay.
SW480 rerep: A quantitative high throughput screen for small molecules that induce DNA re-replication in SW480 colon adenocarcinoma cells. SW480 DNA re-replication, Hoechst DNA content imaging, 48 h. Potency, µM (highest dose often 46.1 µM), inactives show top-dose re-replication activation, most hits filed as activators. hit rate 1.8% among 340,000; also: % of control where 0% means no effect; nearly all actives have a fitted effect of over 55% in size
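Image-based DNA-content assay: after two days of treatment, nuclei were labelled with the DNA dye Hoechst and imaged, and hits were compounds raising the count of nuclei showing high fluorescence intensity.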
MCF10A rereplic: A quantitative high throughput screen for small molecules that induce DNA re-replication in MCF 10a normal breast cells; MCF 10A DNA re-replication, Hoechst nuclear intensity, 48 h; Potency, µM (series often up to 46.1 µM), for inactives: top-dose activity, positive = re-replication, hits mostly activators; hit rate 2.9% among 350,000; AID 624296, 2012; also: % of control where 0% means no effect; nearly all actives have a fitted effect of over 50% in size
PTAP TSG101 blk: qHTS Assay for Iinhibitors of HIV-1 Budding by Blocking the Interaction of PTAP/TSG101; Tumor susceptibility gene 101 protein (Homo sapiens), Q99816; Fluorescence polarization, FITC-PTAP peptide / Tsg101 binding; Potency, µM (top dose mostly 115 µM), for inactives: at the highest dose activity change, negative = inhibition, usual class: inhibitors; 340,000 tested, under 10 active; AID 493005, 2010; active = well fitted inhibition curve with a large enough effect in the main read-out, with a control signal flat, not every such curve was filed as active; inconclusive = small, poorly fitted or top-dose-only effect, or effect the other way, or a change in a side signal; inactive = no such curve, though single readings can be large or run the other way; also: % of control where 0% means no effect
Target sequence (Q99816 whole entry, looked up): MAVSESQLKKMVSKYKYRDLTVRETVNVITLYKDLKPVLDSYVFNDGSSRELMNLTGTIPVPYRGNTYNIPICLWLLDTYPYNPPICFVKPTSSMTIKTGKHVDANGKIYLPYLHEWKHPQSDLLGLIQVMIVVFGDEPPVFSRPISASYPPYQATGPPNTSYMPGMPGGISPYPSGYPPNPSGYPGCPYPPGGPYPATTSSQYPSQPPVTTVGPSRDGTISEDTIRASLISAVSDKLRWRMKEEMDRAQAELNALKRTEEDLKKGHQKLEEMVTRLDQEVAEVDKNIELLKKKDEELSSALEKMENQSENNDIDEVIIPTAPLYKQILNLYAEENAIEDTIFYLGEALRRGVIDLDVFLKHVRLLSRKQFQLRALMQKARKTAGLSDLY
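Fluorescence polarization binding of Tsg101 binding domain (10 uM final) to FITC-labeled PTAP peptide (50 nM final) in HEPES pH 7.5 buffer with NaCl, Tween 20, EDTA, TCEP. Compounds added before peptide; binding 20 min at RT.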
KB-3-1 cytotox: qHTS assay for MDR1-selective chemotherapeutics: Primary screen using the parental adenocarcinoma cell KB-3-1 | KB-3-1 viability, CellTiter-Glo ATP luminescence, 72 h | Potency, µM (top dose mostly 46.1 µM), most hits filed as cytotoxic | hit rate 1.4% among 400,000 | AID 1347075, 2019; also: % is scaled to controls: 0 for no effect and ±100 for the full control effect; nearly all actives have a fitted effect of over 60% in size
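Using CellTiter-Glo luminescence, growth of non-resistant KB-3-1 adenocarcinoma cells is assessed 72 h after pin-tool compound addition at 37 °C. Normalized responses across the concentration series yield fitted curves.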
KB-V1 cytotox: qHTS assay for MDR1-selective chemotherapeutics: Primary screen using the drug-selected MDR subline cells KB-V1. KB-V1 MDR cells viability, CellTiter-Glo, 72 h. hit rate 3.4% among 400,000. Potency, µM (titrated, usually from 46.1 µM), actives largely listed as cytotoxic. AID 1347076, 2019; also: % is scaled to controls: 0 for no effect and ±100 for the full control effect; nearly all actives have a fitted effect of over 60% in size
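Drug-selected KB-V1 cells, grown in DMEM lacking phenol red with 10% FBS, receive compound titrations; after three days at 37 degrees C, surviving cell ATP is quantified by CellTiter-Glo luminescence and responses normalized and curve-fitted.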
PINK1 expr mod: A Quantitative High throughput Screen to Identify Chemical Modulators of PINK1 Expression; Potency, µM (titrated, usually from 76.6 µM), for the others: at the top dose activation (PINK1 increase), usual class: activators; AID 624263, 2012; hit rate 0.2% among 410,000; PINK1 immunofluorescence, high-content cytometry, 24 h; active = well fitted activation curve with a large enough effect; inconclusive = small, poorly fitted or top-dose-only effect; cell line not stated here; also: % of control where 0% means no effect; nearly all actives have a fitted effect of over 65% in size
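Stable cell line, 250 cells/well, 12 h attachment; compounds pinned at 5 concentrations, 24 h; CCCP control. Fixed with nuclear dye, primary antibodies 12 h at 10 degrees C, secondary plus cell stain; laser-scanning cytometer read.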
Starred values were filed as active, the others as inactive; i = inactive; ? = inconclusive; . = not tested or not shown; ! = a repeat was not active; [ ] = dose if it differs, or a comment. This is a sample that favours compounds with a hit; in the whole collection about 6.8% have one here. Unless noted, calls follow the shape of the dose curve; as a rule, active = well fitted curve in the direction sought with a large enough effect; inconclusive = small, poorly fitted or top-dose-only effect, or another doubt; inactive = no such curve, though single readings can be large; an effect the other way counts as inactive or inconclusive. Potency is read from the fitted curve at half-maximal effect.

SMILES	SW480 rerep	MCF10A rereplic	PTAP TSG101 blk	KB-3-1 cytotox	KB-V1 cytotox	PINK1 expr mod
CCCCOc1nc2ccccc2c(=O)n1-c1ccccc1	1%	?	-2%	i	16µM*	3%
CN(C)C1C(=O)C(C(N)=O)C(=O)C2(O)C(=O)C3C(=O)c4c(O)cccc4C(C)(O)C3C(O)C12 (stereo not drawn)	-1%	-3%	.	.	.	.
Cc1ccc(-c2nc3ccccc3c(=O)n2-c2cc(C)ccn2)cc1	-6%	-3%	.	i	15µM*	0%[38.3 µM]
O=C(Cn1c(=O)oc2ccccc21)NCCc1ccccc1	-4%	-25%	-2%	i	i	-1%
CN(C)c1ccc(/C=C/C=C/c2sc3ccccc3[n+]2C)cc1	12%	-1%	-1%	10µM*	i	5µM*
Cc1c(C(=O)NCCC2=CCCCC2)oc2ccc(S(=O)(=O)N3CCC4(CC3)OCCO4)cc12	24%	?	2%	?	16µM*	3%
c1ccc(CN2CCCC3(CCNCC3)C2)cc1	.	.	.	.	.	0%
O=c1[nH]c(=S)n(-c2cccc(Cl)c2)c(O)c1/C=N/N1CCOCC1	4%	6%	-3%	i	i	0%
C#CC1(O)CCC2C3CCC4=CC(=O)CCC4=C3C=CC21C (stereo not drawn)	-1%	28%	-2%	2.3µM*	2.6µM*	-5%
CC[n+]1c(/C=C/C=C/c2ccc(N(C)C)cc2)sc2ccccc21	-11%	-2%	1%	1.5µM*	?	0%
Cc1cccc(N=C2c3cc([N+](=O)[O-])ccc3-c3c2cc([N+](=O)[O-])cc3[N+](=O)[O-])c1	18µM*	18µM*	-6%	15µM*	?	0%
Cc1cc(OCC(=O)N2CCN(CCc3ccccn3)CC2)cc(C)c1Cl	.	.	.	i	i	2%
COc1ccc(-c2nc3ccccc3c(=O)n2-c2cccnc2)cc1	-9%	8%	-6%	i	13µM*	29%[38.3 µM]
CCNC(=O)O/N=C(\C)c1sc(-c2ccc(Cl)cc2)nc1C	-1%	?	-8%	i	i	-1%
C[C@@]12CC(c3ccoc3)OC(=O)C1CC[C@@]1(C)C2C2C=C[C@@]1(O)C(=O)O2 (stereo partly drawn)	.	.	.	.	.	0%
CC1CN(C(=O)c2ccc(S(=O)(=O)Nc3ccccc3F)cc2)CC(C)O1 (stereo not drawn)	-70%	-1%	-3%	i	i	-1%
COc1ccccc1N1CCN(Cc2c(F)cccc2F)CC1	1%	-1%	-13%	i	15µM*	6%[38.3 µM]
N#Cc1cc2c(nc1SCC(=O)Nc1ccc(C(F)(F)F)cc1)C1CCN2CC1	.	.	.	.	.	1%
Brc1ccc2c(c1)CN(CC1CCCCC1)Cc1cnnn1-2	.	.	.	i	18µM*	0%
Clc1ccccc1CN1CCN(c2ccccc2)CC1	?	?	-8%	i	i	4%[38.3 µM]
O=C(c1ccc(CS(=O)(=O)c2ccc(Br)cc2)o1)N1CCC2(CC1)OCCO2	-7%	4%	0%	i	i	2%
Nc1ccc(N2CCN(Cc3ccccc3Cl)CC2)c(Cl)c1	2%	21µM*	-2%	?	i	-2%
CC(C)[C@@]1(NC(=O)[C@@H]2C[C@@H]3c4cccc5[nH]cc(c45)C[C@H]3N(C)C2)O[C@@]2(O)[C@@H]3CCCN3C(=O)[C@H](Cc3ccccc3)N2C1=O	18µM*!	21µM*!	-6%	i	i	1%
CCCCCCCCCCCCCCCC[n+]1ccccc1	5%	?	0%	5.8µM*!	?	-1%
COc1cccc(N2CCN(Cc3ccc(Cl)cc3)CC2)c1	-1%	2%	-4%	i	16µM*	3%[38.3 µM]
SMILES	SW480 rerep	MCF10A rereplic	PTAP TSG101 blk	KB-3-1 cytotox	KB-V1 cytotox	PINK1 expr mod
COc1ccc(/C=C2/C(=O)N(Cc3ccco3)C(=O)N(C(C)C)C2=O)cc1	6%	18µM*	5%	i	i	1%
CCOC(=O)c1c(-n2c(C)cc(/C=C3/C(=O)NC(=O)N(CC)C3=O)c2C)sc2c1CCCC2	4%	10%	2%	i	?	-2%
O=c1c2ccccc2nc(/C=C/c2ccccc2O)n1-c1ccc(Br)cc1	.	.	.	.	.	13%
COC(=O)C1=C(c2cc3ccccc3o2)C[C@@H]2CC[C@H]1N2C(=O)N1CCCCC1	12µM*	?	-4%	5.8µM*	?	5%
NCC(=O)c1ccc2ccccc2c1	.	.	.	i	i	0%
CCCCCCC(=O)O[C@H]1CC[C@H]2[C@@H]3CCC4CC(=O)C=C(C)[C@]4(C)[C@H]3CC[C@]12C (stereo partly drawn)	?	14%	.	.	.	.
N#Cc1cc2c(nc1SCC(=O)Nc1ccc(Cl)cc1)C1CCN2CC1	?	187%	-4%	?	2.9µM*	2%[38.3 µM]
CCCCC1(CCCC)C(=O)NC(=Nc2cccc(C)c2)NC1=O	2%	21%	-4%	?	?	16µM*
Brc1ccc(Oc2ccc(Br)cc2Br)c(Br)c1	-5%	?	0%	i	i	11%
O=C(/C=C/c1ccccc1)c1c(O)n(CCc2ccccc2)c(=O)[nH]c1=O	?	8.2µM*	0%	15µM*	6.5µM*	2%
CCOP(=O)(OCC)C(Nc1cccc(C(F)(F)F)c1)c1ccc(C)cc1 (stereo not drawn)	10%	?	-1%	?	?	9%
ClC1=C(Cl)C2(Cl)C3C4CC(C5OC45)C3C1(Cl)C2(Cl)Cl (stereo not drawn)	-4%	12%	.	.	.	2%
CCCOP(=O)(OCCC)C(Nc1cccc(C(F)(F)F)c1)c1ccc(C)cc1 (stereo not drawn)	?	-8%	-7%	?	12µM*	13%[38.3 µM]
O=c1nc(/C=C/c2ccc(Cl)cc2Cl)cc(C(F)(F)F)[nH]1	-9%	6.5µM*	1%	i	i	4%
COc1ccc(CCN(C)Cc2c(F)cccc2F)cc1OC	0%	?	-6%	i	12µM*	-1%[38.3 µM]
CCOc1ccc(-c2cc(C)[n+](CCc3ccc(OC)c(OC)c3)c(-c3ccc(OCC)cc3)c2)cc1	6%	14%	-3%	5.8µM*	i	?
CC(C)CCn1c(=O)c(C(=O)Nc2ccccc2S(N)(=O)=O)c(O)c2ccccc21	?	?	-2%	3.7µM*	2.9µM*	?
CC(=O)OC1CC(OC2C(O)CC(OC3C(O)CC(OC4CCC5(C)C(CCC6C5CCC5(C)C(C7=CC(=O)OC7)CCC65O)C4)OC3C)OC2C)OC(C)C1OC1OC(CO)C(O)C(O)C1O (stereo not drawn)	0.92µM*	15%	-1%	?	0.41µM*	-6%
